From the supplement of paper PMC10849652
Targets with a hit are over-represented here; the source holds about 7,900 in all. About 0.6% of all pairs of compound and target were hits. Values without a mark were called inactive.

Legend:
Test in all cases: log2 fold change, soluble protein after heating vs DMSO (PISA); higher = thermal stabilisation; K562 cells, 10 uM, 30 min; active = over 0.2 and 3.5 SD of the protein, either way, in both replicates (recomputed)
IRAK-1-4 Inhibitor I = compound: C1COCCN1CCN2C3=CC=CC=C3N=C2NC(=O)C4=CC(=CC=C4)[N+](=O)[O-] [IRAK-1-4 Inhibitor I]
Outline: (§1)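 Values are thermal stability changes relative to control samples and are taken from duplicates. They are stated as log2 fold changes. Before quantification by TMTpro 16plex LC-MS/MS with equalised channel sums, K562 cells at 2×10^6 cells/mL were treated with 10 μM compound for 30 min, heated in aliquots for 3 min across 48°C-58°C, pooled, extracted in PBS with 0.5% NP-40 at 4°C, and centrifuged at 21,000xg for 90 min to give the soluble supernatant.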

ibrutinib = compound: C=CC(=O)N1CCC[C@@H](n2nc(-c3ccc(Oc4ccccc4)cc3)c3c(N)ncnc32)C1 [ibrutinib]
Outline: as §1

[1] = compound: CC(=O)c1cnc2ccc(-c3cc(Cl)c(O)c(Cl)c3)nc2c1N[C@H]1CC[C@H](CN(C)C)CC1
Outline: as §1

ralimetinib = compound: CC(C)(C)Cn1c(N)nc2ccc(-c3[nH]c(C(C)(C)C)nc3-c3ccc(F)cc3)nc21 [ralimetinib]
Outline: as §1

[2] = compound: CC(C)(O)CC(=O)NCCn1ccc2ncnc(Nc3ccc(Oc4cccc(C(F)(F)F)c4)c(Cl)c3)c21
Outline: as §1

[3] = compound: CC(C)C1=C2N=C(C=C(N2N=C1)NCC3=CC=CC=C3)NCCCCCCN
Outline: as §1

[4] = compound: CC(C)C[C@@H](C=O)NC(=O)[C@H](CC(C)C)NC(=O)[C@H](CC(C)C)NC(=O)OCc1ccccc1
Outline: as §1

pinometostat = compound: CC(C)N(C[C@H]1O[C@@H](n2cnc3c(N)ncnc32)[C@H](O)[C@@H]1O)[C@H]1C[C@@H](CCc2nc3cc(C(C)(C)C)ccc3[nH]2)C1 [pinometostat]
Outline: as §1

[5] = compound: CC1=C(C(CC(=O)N1)C2=CC=C(C=C2)C(F)(F)F)C(=O)NC3=C(C=C4C(=C3)C=NN4)F
Outline: as §1

[6] = compound: CC1=C(C2=C(C=C1)C(=O)C3=CC=CC=C3N2CCCN)C
Outline: as §1

UniProt O43766, sequence (O43766 whole entry, looked up): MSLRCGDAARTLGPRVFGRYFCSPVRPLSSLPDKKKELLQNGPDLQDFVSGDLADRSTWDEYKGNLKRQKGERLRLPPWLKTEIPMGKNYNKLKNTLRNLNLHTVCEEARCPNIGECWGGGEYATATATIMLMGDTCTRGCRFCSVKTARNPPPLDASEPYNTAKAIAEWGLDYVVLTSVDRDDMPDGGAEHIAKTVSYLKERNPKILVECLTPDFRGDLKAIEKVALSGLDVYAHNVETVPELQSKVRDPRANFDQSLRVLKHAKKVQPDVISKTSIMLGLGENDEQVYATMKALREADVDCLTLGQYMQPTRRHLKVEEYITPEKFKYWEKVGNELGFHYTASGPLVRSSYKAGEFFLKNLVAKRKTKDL
UniProt P43362, sequence (P43362 whole entry, looked up): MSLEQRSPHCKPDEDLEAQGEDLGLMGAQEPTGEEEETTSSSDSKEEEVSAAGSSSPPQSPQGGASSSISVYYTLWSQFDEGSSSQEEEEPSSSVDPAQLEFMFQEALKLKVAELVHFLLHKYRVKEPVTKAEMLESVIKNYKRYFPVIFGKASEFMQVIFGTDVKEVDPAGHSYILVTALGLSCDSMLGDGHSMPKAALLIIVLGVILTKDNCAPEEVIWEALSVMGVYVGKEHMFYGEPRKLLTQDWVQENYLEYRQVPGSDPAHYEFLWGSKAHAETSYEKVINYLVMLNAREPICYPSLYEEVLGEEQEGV
UniProt O14880, sequence (O14880 whole entry, looked up): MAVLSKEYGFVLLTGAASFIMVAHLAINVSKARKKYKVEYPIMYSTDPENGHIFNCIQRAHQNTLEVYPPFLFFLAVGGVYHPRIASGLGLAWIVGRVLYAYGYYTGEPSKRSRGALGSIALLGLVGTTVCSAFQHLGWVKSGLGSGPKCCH
UniProt O95232, sequence (O95232 whole entry, looked up): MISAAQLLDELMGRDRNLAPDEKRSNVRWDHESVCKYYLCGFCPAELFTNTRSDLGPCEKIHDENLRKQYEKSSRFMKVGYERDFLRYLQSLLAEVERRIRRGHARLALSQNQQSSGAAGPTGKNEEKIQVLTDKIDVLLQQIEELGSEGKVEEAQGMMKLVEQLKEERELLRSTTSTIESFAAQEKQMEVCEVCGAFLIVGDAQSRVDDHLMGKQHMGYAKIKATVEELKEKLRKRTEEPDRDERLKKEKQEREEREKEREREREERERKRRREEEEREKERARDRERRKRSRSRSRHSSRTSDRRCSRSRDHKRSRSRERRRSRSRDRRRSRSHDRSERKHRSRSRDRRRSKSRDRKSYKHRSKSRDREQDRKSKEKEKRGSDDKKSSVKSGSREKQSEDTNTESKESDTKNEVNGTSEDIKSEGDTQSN
UniProt P14174, sequence (P14174 whole entry, looked up): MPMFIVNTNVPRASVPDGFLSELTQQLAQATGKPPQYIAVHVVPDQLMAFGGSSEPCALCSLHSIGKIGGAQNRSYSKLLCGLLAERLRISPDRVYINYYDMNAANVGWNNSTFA
UniProt Q9Y4K4, sequence (Q9Y4K4 whole entry, looked up): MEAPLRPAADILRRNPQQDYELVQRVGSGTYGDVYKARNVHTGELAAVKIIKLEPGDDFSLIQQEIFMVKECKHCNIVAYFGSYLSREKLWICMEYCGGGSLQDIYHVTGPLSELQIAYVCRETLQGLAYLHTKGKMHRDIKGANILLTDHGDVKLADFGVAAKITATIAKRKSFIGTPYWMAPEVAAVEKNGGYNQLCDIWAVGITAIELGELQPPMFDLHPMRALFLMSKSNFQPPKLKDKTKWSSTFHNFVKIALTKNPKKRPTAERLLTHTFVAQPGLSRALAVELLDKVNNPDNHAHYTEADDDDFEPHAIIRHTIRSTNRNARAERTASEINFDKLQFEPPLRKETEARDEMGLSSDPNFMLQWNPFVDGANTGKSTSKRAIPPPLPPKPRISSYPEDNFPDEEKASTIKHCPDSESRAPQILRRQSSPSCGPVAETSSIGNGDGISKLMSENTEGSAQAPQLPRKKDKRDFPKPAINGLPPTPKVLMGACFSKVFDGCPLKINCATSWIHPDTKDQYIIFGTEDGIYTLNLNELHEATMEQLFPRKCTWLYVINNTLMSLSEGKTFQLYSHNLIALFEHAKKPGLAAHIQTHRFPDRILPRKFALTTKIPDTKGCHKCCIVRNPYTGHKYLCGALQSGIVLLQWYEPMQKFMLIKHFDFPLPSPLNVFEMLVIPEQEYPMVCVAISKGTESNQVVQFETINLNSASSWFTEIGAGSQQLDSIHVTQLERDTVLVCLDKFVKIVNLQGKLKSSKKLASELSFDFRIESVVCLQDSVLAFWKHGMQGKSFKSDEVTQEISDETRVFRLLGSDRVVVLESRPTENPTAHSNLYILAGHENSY
UniProt Q96GA3, sequence (Q96GA3 whole entry, looked up): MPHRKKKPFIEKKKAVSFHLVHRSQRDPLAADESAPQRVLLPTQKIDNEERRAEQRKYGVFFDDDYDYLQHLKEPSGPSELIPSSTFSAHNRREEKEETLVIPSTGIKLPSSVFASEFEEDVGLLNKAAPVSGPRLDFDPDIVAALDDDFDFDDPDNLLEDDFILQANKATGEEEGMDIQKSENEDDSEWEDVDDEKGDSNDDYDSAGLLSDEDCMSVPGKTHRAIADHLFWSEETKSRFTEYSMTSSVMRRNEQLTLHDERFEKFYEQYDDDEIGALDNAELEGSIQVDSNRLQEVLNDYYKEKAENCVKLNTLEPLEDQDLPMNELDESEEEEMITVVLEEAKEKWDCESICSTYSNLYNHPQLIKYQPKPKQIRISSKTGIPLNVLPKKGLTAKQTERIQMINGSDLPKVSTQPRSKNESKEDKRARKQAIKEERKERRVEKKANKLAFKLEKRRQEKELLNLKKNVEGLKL
UniProt Q9UHB6, sequence (Q9UHB6 whole entry, looked up): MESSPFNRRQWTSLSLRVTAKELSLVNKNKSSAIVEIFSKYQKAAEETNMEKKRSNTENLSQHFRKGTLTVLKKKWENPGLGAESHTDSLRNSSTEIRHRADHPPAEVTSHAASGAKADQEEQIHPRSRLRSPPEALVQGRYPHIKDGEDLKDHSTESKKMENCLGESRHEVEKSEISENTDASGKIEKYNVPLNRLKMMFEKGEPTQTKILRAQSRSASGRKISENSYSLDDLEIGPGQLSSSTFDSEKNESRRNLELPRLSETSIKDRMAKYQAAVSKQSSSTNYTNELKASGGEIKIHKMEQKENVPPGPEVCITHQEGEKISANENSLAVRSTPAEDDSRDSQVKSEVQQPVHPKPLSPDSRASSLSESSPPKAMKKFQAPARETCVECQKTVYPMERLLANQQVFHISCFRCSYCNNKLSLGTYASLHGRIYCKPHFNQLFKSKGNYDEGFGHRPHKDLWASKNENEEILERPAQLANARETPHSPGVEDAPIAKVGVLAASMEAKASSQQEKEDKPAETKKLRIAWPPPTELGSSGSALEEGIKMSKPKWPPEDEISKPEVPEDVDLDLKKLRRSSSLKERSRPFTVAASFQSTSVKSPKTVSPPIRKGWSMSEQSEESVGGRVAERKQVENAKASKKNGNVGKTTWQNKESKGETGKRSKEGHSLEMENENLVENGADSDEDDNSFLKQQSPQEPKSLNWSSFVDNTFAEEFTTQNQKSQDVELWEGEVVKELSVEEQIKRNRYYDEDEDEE
UniProt Q7L2J0, sequence (Q7L2J0 whole entry, looked up): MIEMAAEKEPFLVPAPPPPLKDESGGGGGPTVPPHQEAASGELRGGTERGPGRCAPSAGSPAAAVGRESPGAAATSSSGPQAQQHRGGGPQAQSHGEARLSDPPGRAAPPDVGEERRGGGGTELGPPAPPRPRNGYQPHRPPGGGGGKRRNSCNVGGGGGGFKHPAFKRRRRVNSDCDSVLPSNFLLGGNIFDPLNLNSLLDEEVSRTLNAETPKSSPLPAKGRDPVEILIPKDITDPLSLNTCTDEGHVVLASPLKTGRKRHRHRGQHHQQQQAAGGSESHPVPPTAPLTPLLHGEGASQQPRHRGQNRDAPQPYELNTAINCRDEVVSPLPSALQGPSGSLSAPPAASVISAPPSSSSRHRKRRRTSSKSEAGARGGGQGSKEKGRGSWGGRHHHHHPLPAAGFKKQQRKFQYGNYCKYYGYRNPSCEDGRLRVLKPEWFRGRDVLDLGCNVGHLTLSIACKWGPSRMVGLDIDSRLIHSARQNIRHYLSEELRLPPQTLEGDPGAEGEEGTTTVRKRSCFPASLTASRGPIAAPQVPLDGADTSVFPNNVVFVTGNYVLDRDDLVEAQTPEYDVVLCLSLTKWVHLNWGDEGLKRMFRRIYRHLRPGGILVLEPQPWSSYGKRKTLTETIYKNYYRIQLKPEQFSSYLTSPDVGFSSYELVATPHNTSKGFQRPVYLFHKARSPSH
UniProt Q14145, sequence (Q14145 whole entry, looked up): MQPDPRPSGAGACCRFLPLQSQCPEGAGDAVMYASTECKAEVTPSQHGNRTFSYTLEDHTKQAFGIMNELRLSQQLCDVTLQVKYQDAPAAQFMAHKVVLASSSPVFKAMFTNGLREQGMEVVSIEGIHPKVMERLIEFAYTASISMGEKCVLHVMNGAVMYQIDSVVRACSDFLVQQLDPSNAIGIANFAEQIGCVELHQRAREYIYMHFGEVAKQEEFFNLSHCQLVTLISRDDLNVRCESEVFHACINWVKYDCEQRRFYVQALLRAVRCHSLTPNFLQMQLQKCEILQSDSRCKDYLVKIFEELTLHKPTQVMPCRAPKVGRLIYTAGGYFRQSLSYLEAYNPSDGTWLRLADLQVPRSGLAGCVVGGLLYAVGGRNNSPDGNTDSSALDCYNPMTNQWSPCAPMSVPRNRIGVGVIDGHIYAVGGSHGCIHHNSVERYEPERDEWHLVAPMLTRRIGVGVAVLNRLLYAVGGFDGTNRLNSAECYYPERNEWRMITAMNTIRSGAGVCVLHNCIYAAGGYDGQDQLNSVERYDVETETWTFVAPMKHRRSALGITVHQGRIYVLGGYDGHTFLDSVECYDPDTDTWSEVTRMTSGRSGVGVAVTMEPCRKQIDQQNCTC
UniProt Q5XKP0, sequence (Q5XKP0 whole entry, looked up): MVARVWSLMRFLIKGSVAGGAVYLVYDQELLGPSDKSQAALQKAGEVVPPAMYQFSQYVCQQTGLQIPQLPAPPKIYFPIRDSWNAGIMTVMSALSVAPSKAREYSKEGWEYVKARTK

| Target | log2 fold change (IRAK-1-4 Inhibitor I) | log2 fold change (ibrutinib) | log2 fold change [1] | log2 fold change (ralimetinib) | log2 fold change [2] | log2 fold change [3] | log2 fold change [4] | log2 fold change (pinometostat) | log2 fold change [5] | log2 fold change [6] |
| --- | --- | --- | --- | --- | --- | --- | --- | --- | --- | --- |
| KLC2 (UniProt Q9H0B6) | -0.035 | -0.024 | -0.309 (active) | 0.041 | -0.02 | -0.107 | 0.083 | 0.023 | -0.03 | 0.133 |
| LIAS (UniProt O43766) | 0.029 | 0.005 | 0.101 | -0.212 | -0.003 | -0.023 | 0.131 | -0.011 | 0.003 | -0.01 |
| MICOS13 (UniProt Q5XKP0) | 0.087 | -0.012 | -0.022 | -0.077 | -0.193 | -0.146 | 0.006 | -0.023 | -0.009 | -0.008 |
| KIF3A (UniProt Q9Y496) | 0.04 | -0.016 | 0.034 | 0.085 | -0.151 | -0.336 | -0.065 | 0.051 | 0.087 | -0.081 |
| MAP4K5 (UniProt Q9Y4K4) | -0.02 | 0.067 | -0.289 (active) | -0.045 | -0.057 | -0.034 | 0.034 | -0.014 | -0.046 | -0.02 |
| MED7 (UniProt O43513) | 0.042 | 0.042 | 0.001 | 0.113 | 0.022 | -0.078 | -0.068 | 0.113 | 0.403 (active) | 0.119 |
| MAPKAPK5 (UniProt Q8IW41) | 0.029 | -0.003 | 0.052 | 0.029 | -0.139 | 0.218 | 0.055 | -0.042 | -0.161 | 0.002 |
| LIMA1 isoform 4 (UniProt Q9UHB6) | -0.031 | 0.033 | -0.267 (active) | 0.011 | 0.114 | 0.206 | -0.03 | 0.006 | 0.079 | 0.049 |
| KIAA1324L (UniProt A8MWY0) | 0.027 | -0.056 | -0.052 | -0.024 | -0.038 | 0.024 | 0 | -0.008 | 0.034 | -0.037 |
| IPO9 (UniProt Q96P70) | 0.024 | -0.082 | 0.113 | 0.01 | -0.079 | -0.039 | -0.068 | 0.012 | -0.025 | 0.447 (active) |
| MAGEA9 (UniProt P43362) | 0.008 | -0.094 | 0.101 | 0 | 0.031 | -0.256 | 0.087 | 0.009 | 0.057 | -0.49 (active) |
| KDM1A isoform 2 (UniProt O60341) | -0.014 | 0.014 | -0.123 | 0.175 | -0.111 | -0.041 | 0.031 | 0.046 | 0.012 | -0.05 |
| MAP4K4 isoform 3 (UniProt O95819) | 0 | 0.043 | -1.13 (active) | -0.039 | -0.023 | -0.027 | 0.024 | 0.046 | 0.107 | 0.073 |
| MCCC2 (UniProt Q9HCC0) | 0.046 | 0.019 | 0.047 | -0.015 | 0.027 | 0.024 | -0.04 | -0.05 | 0 | 0.003 |
| MARCKS (UniProt P29966) | -0.077 | 0.071 | 0.014 | 0.025 | -0.099 | 0.039 | 0.134 | -0.109 | 0.031 | 0.002 |
| MIF (UniProt P14174) | 0.017 | 0.039 | -0.014 | 0.071 | -0.119 | 0.052 | 0.04 | -0.043 | 0.201 | 0.133 |
| MGST3 (UniProt O14880) | 0.115 | 0.042 | 0.036 | 0.062 | 0.041 | 0.073 | 0.006 | -0.025 | 0.011 | -0.014 |
| LTV1 (UniProt Q96GA3) | -0.101 | -0.009 | 0.224 | 0.134 | 0.001 | -0.233 | 0.104 | 0.249 | -0.005 | -0.726 (active) |
| KEAP1 (UniProt Q14145) | 0.008 | -0.085 | 0.022 | 0.074 | -0.07 | -0.233 (active) | 0.023 | 0.109 | -0.017 | 0.028 |
| KSR1 (UniProt Q8IVT5) | -0.07 | -0.084 | -0.807 (active) | 0.065 | -0.231 | -0.085 | 0.085 | 0.035 | 0.011 | 0.044 |
| IMMP1L (UniProt Q96LU5) | 0.006 | 0.043 | 0.002 | 0.031 | 0.03 | 0.026 | 0.112 | -0.033 | 0.06 | 0.199 |
| LUC7L3 (UniProt O95232) | -0.123 | -0.037 | -0.409 (active) | -0.024 | 0.024 | -0.04 | 0.007 | -0.023 | -0.013 | 0.109 |
| LUZP1 (UniProt Q86V48) | -0.136 | -0.074 | 0.275 | 0.08 | 0.114 | 0.019 | 0.139 | 0.113 | 0.124 | 0.079 |
| IRAK4 (UniProt Q9NWZ3) | -0.012 | 0.002 | 0.196 | -0.014 | -0.092 | -0.252 (active) | -0.026 | 0.065 | 0.02 | -0.002 |
| MAPK12 (UniProt P53778) | 0.074 | 0.066 | 0.201 | -0.046 | 0.001 | 0.388 | -0.005 | -0.004 | 0.207 | -0.025 |
| KCTD2 (UniProt Q14681) | -0.03 | 0.058 | -0.054 | 0 | -0.015 | 0.016 | 0.171 | 0.052 | -0.049 | -0.028 |
| MEAK7 (UniProt Q6P9B6) | 0.015 | -0.041 | -0.093 | 0.078 | -0.018 | -0.2 | 0.079 | 0.037 | -0.004 | 0.033 |
| MEPCE (UniProt Q7L2J0) | 0.088 | 0.023 | 0.166 | 0.108 | 0.026 | -0.16 | 0 | 0.098 | -0.026 | -0.31 (active) |
| LMNA (UniProt P02545) | 0.006 | -0.023 | -0.18 | -0.058 | 0.115 | 0.076 | 0 | -0.057 | 0.005 | -0.017 |
| MFSD5 isoform 2 (UniProt Q6N075) | -0.068 | -0.016 | -0.007 | 0.019 | -0.017 | -0.053 | 0.003 | 0.049 | 0.039 | -0.061 |
